Assay outcomes from PubChem BioAssay.
Compounds with a hit are over-represented: about 3.4% of the library has one in this group of screens.
Vif imaging: inhibitors of HIV Vif; HEK293T cells, Vif self-association by quenched fluorescence, imaging, 24 h; inhibition, % at 7.49 µM; actives 0.35% (n = 340,000); in the data active = inhibition above about 50%, passing the limit was not always enough
HSF1 inhib: HSF1 inhibition; activity change, negative = inhibition, % at 7.5 µM (by protocol); actives 0.77% (n = 300,000); NIH3T3-HGL HSE-luciferase, MG132-induced, luminescence 8 h; hits give low values;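 active = more than half of replicate wells show activity change below -50%, luminescence cut by over half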;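 note: luciferase reports HSF-1 transcriptional activity via heat shock element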
esBAF inh: blocks esBAF chromatin remodeling in mouse ES cells | Bmi1-luciferase knock-in reporter, 24 h; 100% = twice the neutral-well signal | reporter increase, % at 12.5 µM | actives 2% (n = 350,000) | AID 602393; in the data active = activation above about 40%;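 note: a rise in the Bmi1 reporter signal indicates esBAF inhibition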
HSF1 activator: increases HSF-1 driven luciferase reporter signal | NIH3T3-HGL HSF-1 luciferase reporter, MG132, 8 h; 100% = twice DMSO control signal | activation, % at 9 µM | actives 1.7% (n = 300,000);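 active = mean replicate activation of at least 50% with a set share of replicates each reaching 50%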
Large screens that a line does not name were inactive.

CCOC(=O)CSc1nc2cc(OCC)ccc2cc1C#N	esBAF inh 62
CC12CCC(C/C1=N/NC(=O)Nc1ccccc1)C2(C)C (configuration not stated)	none (no result: Vif imaging, esBAF inh)
C=CCOC(=O)C1=C[C@@H](c2ccc(Br)cc2)C[C@@H](OCCCCO)O1	Vif imaging 51.3
COc1ccc(OCc2cc(C(=O)N(C)C(C)c3ccon3)no2)c(Cl)c1 (configuration not stated)	esBAF inh 73.5
c1ccc(-c2nc3nc4ccccc4nc3n2CC2CCCO2)cc1 (configuration not stated)	none (no result: esBAF inh)
O=C(CNC1CCCCC1)N1CCc2ccccc2C1	none (no result: esBAF inh)
COc1cccc(NC(=S)Nc2cc(C)cc(C)n2)c1	esBAF inh inconclusive, HSF1 activator 56
CO[C@@H]1CN(C)C(=O)c2ccc(NS(C)(=O)=O)cc2OC[C@H](C)N(Cc2nccs2)C[C@@H]1C	none (no result: Vif imaging, HSF1 inhib, HSF1 activator)
CCC(=O)Nc1ccc2c(c1)C(=O)N(C)C[C@@H](OC)[C@H](C)CN(C(=O)CN1CCOCC1)[C@H](C)CO2	none (no result: Vif imaging, HSF1 inhib, HSF1 activator)
CC(=O)c1sc(NC(=O)COc2ccc(Cl)cc2C)nc1C	none (no result: esBAF inh)
COc1ccc(CN(C)C[C@@H]2OCCCC[C@H](C)Oc3ccc(NS(=O)(=O)c4ccc(OC)cc4)cc3C(=O)N([C@H](C)CO)C[C@@H]2C)cc1	none (no result: Vif imaging, HSF1 inhib, HSF1 activator)
O=C(C[C@H]1C=C[C@@H](NC(=O)C2CC2)[C@@H](CO)O1)Nc1nccs1	none (no result: Vif imaging, HSF1 inhib, HSF1 activator)
COc1cccc(S(=O)(=O)N[C@@H]2CC[C@H](CC(=O)NCc3ccccc3)O[C@H]2CO)c1	none (no result: Vif imaging, HSF1 inhib, HSF1 activator)
Cc1c(C(=O)NCCCN2CCOCC2)sc2nc(-c3ccc(F)cc3)cn12	none
Cc1[nH]c2c(C)cccc2c1CCNC(=O)c1ccc2c(c1[N+](=O)[O-])C(=O)c1ccccc1C2=O	HSF1 activator 53
CCCNC(=O)N(C)C[C@@H]1Oc2cc(-c3ccncc3)ccc2S(=O)(=O)N([C@@H](C)CO)C[C@H]1C	none (no result: Vif imaging, HSF1 inhib, HSF1 activator)
N=c1c(C(=O)NCCc2ccccc2)cc2c(=O)n3ccccc3nc2n1Cc1ccco1	HSF1 activator 74.7
C#CC[N+](C)(C)CCCCCCCCCC	none (no result: esBAF inh)
CSC1=N/C(=C\c2ccccc2F)C(=O)S1	none (no result: esBAF inh)
COc1ccc(N=Cc2nc(-c3ccccc3)oc2OC(C)=O)cc1	none
C=CCn1c(=O)c(C(=O)Nc2ccc(C)cc2)c(O)c2ccccc21	esBAF inh 67.3
CSc1cccc(NC(=O)CNC(=O)c2ccc3c(c2)OCO3)c1	none
COCCOc1cnn(-c2cc(Oc3ccc(C)cc3)ncn2)c(=O)c1Cl	none
O=c1[nH]c(COc2ccc(Cl)cc2Cl)nc2ccccc12	esBAF inh 73, HSF1 activator 85
O=C(NCc1cc(C(F)(F)F)ccc1F)C1CCC(=O)N(C2CCCCCC2)C1 (configuration not stated)	none
COC(=O)N1CCCCC1c1cc(C(=O)NCc2ccc(F)cc2)no1 (configuration not stated)	none (no result: HSF1 inhib, HSF1 activator)
COc1ccc(Nc2ncnc3sc(-c4ccccc4)cc23)cc1	HSF1 inhib -71
CCCS(=O)(=O)N1CCCC(C(=O)N2CCC(Cc3ccccc3)CC2)C1 (configuration not stated)	HSF1 inhib -81.2
C[C@H]1CN([C@@H](C)CO)S(=O)(=O)c2ccc(C#CCN(C)C)cc2O[C@@H]1CN(C)C(=O)CC1CC1	none (no result: Vif imaging, HSF1 inhib, HSF1 activator)
CN(C)Cc1cn(CC[C@@H]2CC[C@@H](NS(=O)(=O)c3ccc(-c4ccccc4)cc3)[C@H](CO)O2)nn1	none (no result: Vif imaging, HSF1 inhib, HSF1 activator)
Cc1ccc(-c2noc(CCC(=O)Nc3cc(C)ccn3)n2)cc1	HSF1 activator 69
CCS/C(N)=N/N=C/c1cc(C)ccc1O	none (no result: esBAF inh)
COc1ccc(C(=O)Nc2ccccc2[N+](=O)[O-])cc1S(=O)(=O)N1CCOCC1	HSF1 activator 131
N#Cc1ccc(C(=O)NC2=NCCS2)cc1	esBAF inh 48
O=S(=O)(Cc1ccccc1)NCC[C@@H]1CC[C@@H](NS(=O)(=O)c2ccc(F)cc2)[C@@H](CO)O1	none (no result: Vif imaging, HSF1 inhib, HSF1 activator)
O=C(C[C@H]1C=C[C@H](NC(=O)Nc2cccc(F)c2)[C@H](CO)O1)NCC1CC1	none (no result: Vif imaging, HSF1 inhib, HSF1 activator)
O=S(=O)(N[C@H]1CC[C@H](CCn2cc(C3(O)CCCC3)nn2)O[C@H]1CO)c1ccc(F)cc1	none (no result: Vif imaging, HSF1 inhib, HSF1 activator)
O=C1/C(=C\c2ccc([N+](=O)[O-])cc2)CCc2ccccc21	HSF1 activator 60.3 (no result: esBAF inh)
CCOc1ccccc1NC(=O)CCS(=O)(=O)c1ccc(OC)cc1	none (no result: esBAF inh)
COc1ccc(C(=O)Nc2nc3ccccc3[nH]2)cc1S(=O)(=O)N1CCCC1	esBAF inh 45
CCOC(=O)N1CCN(S(=O)(=O)c2ccc(F)c(C(=O)Nc3ccc(C(C)C)cc3)c2)CC1	HSF1 activator 69 (no result: esBAF inh)
C[C@H]1CN([C@@H](C)CO)C(=O)c2cc(NC(=O)Cc3cn(C)c4ccccc34)ccc2O[C@@H]1CN(C)S(C)(=O)=O	none (no result: Vif imaging, HSF1 inhib, HSF1 activator)
O=[N+]([O-])c1ccc2nc(-c3ccc(Cl)cc3)[nH]c2c1	HSF1 activator 80 (no result: esBAF inh)
Cc1ccc(N2CN=c3s/c(=C\c4ccccn4)c(=O)n3C2)cc1	HSF1 inhib -52, esBAF inh 77
C[C@H]1CN([C@@H](C)CO)C(=O)Cc2cc(NC(=O)c3ccncc3)ccc2O[C@H]1CN(C)Cc1ccc(Oc2ccccc2)cc1	none (no result: Vif imaging, HSF1 inhib, HSF1 activator)
CN(C)c1ccc(C(=O)OCC(=O)c2ccc[nH]2)cc1	esBAF inh 72 (no result: HSF1 inhib, HSF1 activator)
CC(=O)c1ccc(NC(=O)CNCc2cccs2)cc1	esBAF inh 54
CN1CCN(C(=O)C[C@@H]2CC[C@H]3[C@@H](COC[C@@H](O)CN3Cc3cccc(Cl)c3)O2)CC1	none (no result: Vif imaging, HSF1 inhib, HSF1 activator)
O=[N+]([O-])c1cc(/C=N\Nc2nccs2)ccc1O	none (no result: Vif imaging, esBAF inh)
COC(=O)c1ccccc1NC(=O)Cn1cnc2c(cnn2-c2ccc(C)c(C)c2)c1=O	none (no result: Vif imaging, esBAF inh)
CC1(C)CCCN(Cc2c(O)ccc3c(=O)c(-c4nc5ccccc5s4)c(N)oc23)C1	HSF1 activator 79
C[C@@H]1CN([C@@H](C)CO)C(=O)Cc2cc(NS(=O)(=O)c3ccc(Cl)cc3)ccc2O[C@@H]1CN(C)S(C)(=O)=O	none (no result: Vif imaging, HSF1 inhib, HSF1 activator)
C[C@@H](NC(=O)C[C@H]1C[C@H]2c3cc(NS(C)(=O)=O)ccc3O[C@H]2[C@H](CO)O1)c1ccccc1	none (no result: Vif imaging, HSF1 inhib, HSF1 activator)
c1ccc(-c2nc3ccccc3c3nncn23)cc1	HSF1 inhib -59 (no result: esBAF inh)
COc1ccc([C@@H](C)NC(=O)c2ccc3oc(C(C)C)nc3c2)cc1	esBAF inh 64.4
O=C(CCNC(=O)c1ccccc1Cl)Nc1nc(-c2ccc(F)cc2)cs1	none (no result: esBAF inh)
COc1ccc(S(=O)(=O)Nc2cccc3c2O[C@H](CN(C)S(=O)(=O)c2ccc(F)cc2)[C@H](C)CN([C@@H](C)CO)C3=O)cc1	none (no result: Vif imaging, HSF1 inhib, HSF1 activator)
COc1ccc(-c2cc(C(=O)NC(Cc3cc4ccccc4[nH]3)C(=O)O)c(C)o2)cc1OC (configuration not stated)	none (no result: esBAF inh)
O=C(/C=C/c1ccc(F)cc1)NCCC1=CCCCC1	esBAF inh 78.1
O=C(NN=C1CCCC1)c1ccccc1O	esBAF inh 75
CC(C)c1nnc(NC(=O)c2nc(S(=O)(=O)Cc3ccc(F)cc3)ncc2Cl)s1	HSF1 inhib -84.1
COCC(=O)Nc1ccc2c(c1)[C@H]1C[C@@H](CC(=O)N3CCN(C)CC3)O[C@@H](CO)[C@H]1O2	none (no result: Vif imaging, HSF1 inhib, HSF1 activator)
